Each structure is given as a SMILES string.

The first experiment concerns Pectobacterium parmentieri SCC3193. As to the kind of experiment: DuctApe activity index (growth/respiration on compound as sole nutrient source, blank-subtracted) (activity index (0-3)); higher = stronger utilization of the compound, active = 3 or more. The settings on record: nutrient role (plate category): carbon. On the procedure: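 Biolog Phenotype Microarray plates PM1, PM2A (carbon), PM3 (nitrogen) and PM4 (phosphorus/sulfur) inoculated with P. parmentieri SCC3193 in M9-C minimal salts medium with Biolog dye A, and read in the OmniLog for 46 h. Each well was tested in triplicate and the experiment was run twice. DuctApe computed a blank-subtracted activity index (AV, 0-3) from the mean curves; growth is positive at AV >= 3 and negative at AV <= 2.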
`O=P(O)(O)OC[C@H](O)CO` (racemic) [DL-a-Glycerol Phosphate]: the DuctApe activity index was 3 (active).
As to `NC(=O)[C@H]1O[C@@H](O)[C@H](O)[C@@H](O)[C@@H]1O` [Glucuronamide], the DuctApe activity index was 0 (inactive).
For `O=C(O)c1ccccc1O` [2-Hydroxybenzoic acid], the DuctApe activity index was 0 (inactive).
Same read-out and setting: the figure for `OCC1OC(O)(CO)C(O)C1O` [D-Fructose] is 3 (active).
Turning to `C[C@@H](O)[C@H](N)C(=O)O` [L-Threonine], the DuctApe activity index is 0 (inactive).
On to `CSCC[C@H](N)C(=O)O` [L-Methionine], for which the DuctApe activity index is 0 (inactive).
Consider `O=c1[nH]cnc2c1ncn2[C@@H]1O[C@H](CO)[C@@H](O)[C@H]1O` [Inosine], for which the DuctApe activity index was 1 (inactive).
Take `OC[C@H]1O[C@@H](O[C@@H]2[C@@H](CO)OC(O)(CO)[C@H]2O)[C@H](O)[C@@H](O)[C@H]1O` (mixture of isomers) [Lactulose]: the DuctApe activity index was 3 (active).
In the case of `CO[C@@H]1O[C@H](CO)[C@@H](O)[C@H](O)[C@H]1O` [b-Methyl-D-Glucoside], the DuctApe activity index was 3 (active).
For `OCC1OC(OC2C(CO)OC(O)C(O)C2O)C(O)C(O)C1O` [D-Cellobiose], the DuctApe activity index is 3 (active).
Same read-out and setting: the figure for `OC[C@H]1OC(O)[C@@H](O)[C@@H](O)[C@@H]1O` (stereo partly drawn) [D-Mannose] is 3 (active); for `N[C@@H](CC(=O)O)C(=O)O` [L-Aspartic acid] it is 3 (active).
Still for that read-out and setting: the figure for `C/C=C/C=C/C(=O)O` [Sorbic acid] is 0 (inactive); for `OC[C@@H](O)C(O)[C@H](O)CO` [D-Arabitol] it is 0 (inactive).
On the same count and under the same terms, the figure for `O=C(O)[C@@H]1CCCN1` [L-Proline] is 0 (inactive).
Take `N[C@H]1C(O)O[C@H](CO)[C@@H](O)[C@@H]1O` (stereo partly drawn) [D-Glucosamine]: the DuctApe activity index was 3 (active).
`O[C@@H]1[C@@H](O)[C@@H](O)CO[C@H]1O` [L-Arabinose]: the DuctApe activity index was 3 (active).
For `CC(=O)N[C@@H](CO)[C@@H](O)[C@H](O)[C@H](O)CO` [N-Acetyl-D-Glucosaminitol], the DuctApe activity index is 0 (inactive).

Staying with this experiment, now noted: nutrient role (plate category): nitrogen.
In the case of `NC(=O)[C@H]1O[C@@H](O)[C@H](O)[C@@H](O)[C@@H]1O` [Glucuronamide], the DuctApe activity index is 2 (inactive).
The same measure, in the same setting: the figure for `N[C@@H]1C(O)O[C@H](CO)[C@@H](O)[C@@H]1O` (stereo partly drawn) [D-Mannosamine] is 2 (inactive).
As for `O=C1NC(=O)C(=O)N1` [Parabanic acid], the DuctApe activity index is 0 (inactive).
Still for that read-out and setting: the figure for `C[C@@H](O)[C@H](N)C(=O)O` [L-Threonine] is 0 (inactive); for `CSCC[C@H](N)C(=O)O` [L-Methionine] it is 0 (inactive); for `O=c1[nH]cnc2c1ncn2[C@@H]1O[C@H](CO)[C@@H](O)[C@H]1O` [Inosine] it is 0 (inactive).
Turning to `NC=O` [Formamide], the DuctApe activity index was 0 (inactive).
Same read-out and setting: the figure for `CC(O)C(N)=O` (racemic) [DL-Lactamide] is 0 (inactive).
Take `N[C@@H](CC(=O)O)C(=O)O` [L-Aspartic acid]: the DuctApe activity index is 0 (inactive).
For `C[C@H](N)C(=O)N[C@@H](Cc1cnc[nH]1)C(=O)O`, the DuctApe activity index is 0 (inactive).
On the same count and under the same terms, the figure for `O=C(O)[C@@H]1CCCN1` [L-Proline] is 0 (inactive).
Same read-out and setting: the figure for `N[C@H]1C(O)O[C@H](CO)[C@@H](O)[C@@H]1O` (stereo partly drawn) [D-Glucosamine] is 3 (active).

Still in this experiment, the particulars now being: nutrient role (plate category): phosphate & sulphur.
Take `O=P(O)(O)OC[C@H](O)CO` (racemic) [DL-a-Glycerol Phosphate]: the DuctApe activity index is 1 (inactive).
On the same count and under the same terms, the figure for `N[C@@H]1[C@@H](O)[C@H](O)[C@@H](COP(=O)(O)O)O[C@@H]1O` [D-Glucosamine-6-Phosphate] is 2 (inactive); for `N[C@@H](Cc1ccc(OP(=O)(O)O)cc1)C(=O)O` [O-Phospho-L-Tyrosine] it is 2 (inactive); for `NC(=O)OP(=O)(O)O` [Carbamyl Phosphate] it is 1 (inactive).
On the same count and under the same terms, the figure for `CSCC[C@H](N)C(=O)O` [L-Methionine] is 1 (inactive).
Same read-out and setting: the figure for `O=S1(=O)CCCC1` [Tetramethylene Sulfone] is 0 (inactive); for `O=P(O)(O)O[C@H]1[C@H](OP(=O)(O)O)[C@@H](OP(=O)(O)O)[C@H](OP(=O)(O)O)[C@@H](OP(=O)(O)O)[C@H]1OP(=O)(O)O` [Inositol Hexaphosphate] it is 0 (inactive).
Turning to `OC[C@H]1O[C@@H](S)[C@H](O)[C@@H](O)[C@@H]1O` [1-Thio-b-D-Glucose], the DuctApe activity index was 0 (inactive).
Consider `O=P(O)(O)OC[C@H]1OC(O)[C@@H](O)[C@@H](O)[C@@H]1O` (stereo partly drawn) [D-Mannose-6-Phosphate], for which the DuctApe activity index is 1 (inactive).
The same measure, in the same setting: the figure for `O=P1(O)OP(=O)(O)OP(=O)(O)O1` [Trimetaphosphate] is 2 (inactive).

For the origin of these results see the supplement of paper PMC6518042.
